Measurements: PubChem BioAssay (NCI)
About 79,000 compounds went through this panel and 15% of them were active in at least one assay; those are over-represented in the sample as a whole. No stated cut-off is given here; in the data, active means growth inhibition above about 70%; inactive means the rest.

Key:
[1] = NCI Yeast Anticancer Drug Screen. Data for the rad50 strain (AID 155);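 further: 0% = growth of vehicle-only cultures of the same strain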; details: S. cerevisiae rad50 strain growth inhibition; at 50.0 µM; hits give high values
Outline: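 Cells are treated with compound, grown, and their growth is then scored against vehicle-only cultures of the same repair-deficient yeast strain.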

[2] = NCI Yeast Anticancer Drug Screen. Data for the mec2-1 strain (AID 157); details: S. cerevisiae mec2-1 strain, at 50.0 µM, hits give high values
Outline: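 Vehicle-treated cultures served as reference for growth inhibition of compound-exposed mec2-1 yeast.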

[3] = NCI Yeast Anticancer Drug Screen. Data for the sgs1 mgt1 strain (AID 161);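 further: 0% = growth of cultures given vehicle only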; details: S. cerevisiae sgs1 mgt1 strain, at 50.0 µM, hits give high values
Outline: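 Test agents were incubated with a DNA-repair-mutant yeast strain. Growth was then read and compared against vehicle-treated controls.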

[4] = NCI Yeast Anticancer Drug Screen. Data for the cln2 rad14 strain (AID 165);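 further: 0% = growth equal to vehicle treated cultures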; details: S. cerevisiae cln2 rad14 strain, at 50.0 µM, hits give high values
Outline: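 Each compound was tested on cln2 rad14 yeast. Inhibition of growth was calculated against vehicle-exposed controls.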

[5] = NCI Yeast Anticancer Drug Screen. Data for the bub3 strain (AID 167); details: S. cerevisiae bub3 mutant strain, at 50.0 µM, hits give high values
Outline: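 Part of a panel of yeast mutants defective in DNA damage repair or cell cycle regulation. Each strain is grown with compound, and inhibition is calculated relative to solvent-treated cultures.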

[6] = NCI Yeast Anticancer Drug Screen. Data for the mlh1 rad18 strain (AID 175); details: S. cerevisiae mlh1 rad18 strain growth inhibition; at 50.0 µM; hits give high values
Outline: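 Vehicle-treated cultures served as the reference for growth inhibition in a yeast strain carrying DNA damage repair alterations exposed to each compound.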

Measured: growth inhibition

CSC(SC)=C1CCCC(=C(SC)SC)C1=O
inactive: [1] -6.95% | [2] -9.3% | [3] -9.55% | [4] 6.95% | [5] -0.45% | [6] -8.9%

CC(=O)C1=C(O)/C(=C/c2ccccc2)NC1=O
inactive: [1] 8.05% | [2] 5.15% | [3] -6.3% | [4] -35.5% | [5] -13.2% | [6] -3.2%

CC(C)CCCC(C)C1CCC2C3CC=C4CC(OC(=O)C(Cl)(Cl)Cl)CCC4(C)C3CCC12C (stereo unspecified)
inactive: [1] -7.65% | [2] -7.55% | [3] -0.7% | [4] -27.1% | [5] -28.1% | [6] -5.4%

CSc1nc(NN)c([N+](=O)[O-])c(SC)n1
inactive: [1] -7.55% | [2] -0.7% | [3] 1.2% | [4] -2.65% | [5] -14.5% | [6] 15.6%

OCc1ccccc1O
inactive: [1] -1.7% | [2] 6.25% | [3] -6.55% | [4] 25.8% | [5] -0.7% | [6] 11.2%

COC(=O)c1[nH]c(=O)[nH]c(=S)c1N
inactive: [1] 7.75% | [2] 21% | [3] -10.6% | [4] -20.6% | [5] -17.8% | [6] -15.8%

O=C1CCCc2c1cc1c3c(cccc23)CC1
inactive: [1] -9.9% | [2] -23.2% | [3] 0.7% | [4] -15.6% | [5] 9.8% | [6] -1.85%

Cc1ccnc(NC(=O)Nc2ccccc2Cl)c1
inactive: [1] 9.65% | [2] 8.15% | [3] 1.3% | [4] 3.15% | [5] 21% | [6] 12%

CCCCOC(=O)C(=O)/C(=C\n1c(=S)[nH]c2cc(C)ccc21)C(=O)C=C(C)C
inactive: [1] -15.6% | [2] -22% | [3] 3.05% | [4] -22.4% | [5] -10.7% | [6] -28.1%

NCCN1CCCCCc2ccccc21
inactive: [1] -63.2% | [2] -53% | [3] -49.8% | [4] -17.4% | [5] -41.1% | [6] -39.3%

CCn1c(=O)ccc2ccc(N(CCO)CCO)nc21
inactive: [1] -19.9% | [2] 8.3% | [3] -0.15% | [4] -3.6% | [5] -9% | [6] 10.1%

Oc1cccc(N2CCN(c3cccc(O)c3)CC2)c1
inactive: [1] 2.45% | [2] -26.9% | [3] 3.7% | [4] 9.15% | [5] 5.85% | [6] -15%

CC1(O)C(O)C(O)C1(O)CO (stereo unspecified) (tested in a mixture with another compound)
inactive: [1] 6.55% | [2] -3.35% | [3] 9.9% | [4] -1.85% | [5] -2.4% | [6] -4.9%

COC(=O)Nc1nc2ccc(-n3c(C)nc4ccccc4c3=O)cc2[nH]1
inactive: [1] 10.8% | [2] -0.45% | [3] 6.35% | [4] 8.5% | [5] 4.95% | [6] 15.8%

Cc1ccc(C(C)(C)C)c2oc(=O)cc(C)c12
inactive: [1] 20.2% | [2] 8.75% | [3] 12.9% | [4] 5% | [5] 5.05% | [6] 19.8%

CC(=O)NC1CC2c3ccccc3C1([N+](=O)[O-])c1ccccc12 (stereo unspecified)
inactive: [1] 4.1% | [2] 17.6% | [3] 15.6% | [4] 6.45% | [5] -4.6% | [6] -3.9%

O=C(COc1ccccc1)OC1CCCCC1C1CCCCC1 (stereo unspecified)
inactive: [1] 13.2% | [2] 13% | [3] 4.05% | [4] 21.5% | [5] 2.6% | [6] 14.2%

CCN(C(=O)/C=C/c1ccccc1)C1CCCCC1
inactive: [1] 17.2% | [2] 27.9% | [3] 53.2% | [4] 47.2% | [5] 35.5% | [6] 48.5%

CCCCC/C(C)=N\O
inactive: [1] -19% | [2] 3.8% | [3] 3.35% | [4] -13.6% | [5] -7.15% | [6] 13.2%

CN(C)c1ccc(C2(c3ccc(N(C)C)cc3)NNC(=O)c3cc(N(C)C)ccc32)cc1
inactive: [1] 21.4% | [2] 5% | [3] 13.2% | [4] 16.8% | [5] -3.15% | [6] 1.8%

CC/C(SC)=[N+](\C)[O-]
inactive: [1] 3.9% | [2] -6.9% | [3] -23.1% | [4] -5.6% | [5] -20.4% | [6] 4.25%

O=[N+]([O-])CC1CCCCC1
inactive: [1] -2.7% | [2] -19.9% | [3] 6.85% | [4] 14.3% | [5] -1.3% | [6] 19.1%

O=[N+]([O-])c1cc(Br)ccc1N1CCCCC1
inactive: [1] -3.15% | [2] -3.55% | [3] 2.25% | [4] -18.1% | [5] 17.9% | [6] -20.8%

CC1(C)N=C(N)N=C(N)N1c1ccc(CN)cc1
inactive: [1] 19.8% | [2] 7% | [3] -18.4% | [4] -6.8% | [5] -2.3% | [6] 19.3%

COc1ccc2c(c1O)-c1cccc3c1C(C2)N(CCOCCCl)CC3 (stereo unspecified)
inactive: [1] 28.4% | [2] -12.8% | [3] -19.9% | [4] 12.9% | [5] 3.15% | [6] -8.85%

COc1ccc(S(=O)(=O)N/N=C\c2cc(I)cc(I)c2O)cc1
inactive: [1] 27.9% | [2] 7.9% | [3] 25.2% | [4] 14.6% | [5] -1.8% | [6] 5.1%

CC1(CO)CSC(Nc2ccc(Cl)c(Cl)c2)=N1 (stereo unspecified)
inactive: [1] 19.1% | [2] -12.9% | [3] 37.8% | [4] 32.5% | [5] 20.1% | [6] 19.1%

O=C(/C=C/c1ccccc1)Oc1ccccc1
inactive: [1] 3.45% | [2] 5.55% | [3] 1.5% | [4] -19.9% | [5] 23.8% | [6] -4.85%

NCCCNC1CCCCC1
inactive: [1] 8.8% | [2] -27.9% | [3] 2.55% | [4] -0.45% | [5] 1.7% | [6] 12.8%

COc1ccc2nc(NC(=O)C(=O)C(C#N)c3ccc(Cl)c(Cl)c3)sc2c1 (stereo unspecified)
inactive: [1] 36.2% | [2] 5.4% | [3] 19.1% | [4] 33.9% | [5] -2.2% | [6] 36.4%

CCOC(=O)C(CCC(=O)OC)C(=O)OCC
inactive: [1] -2.45% | [2] -1.75% | [3] -32.5% | [4] -28.2% | [5] -5.25% | [6] 1.6%

N#CCCCCCCn1cnc2c(=S)nc[nH]c21
inactive: [1] 4.9% | [2] 9.55% | [3] 17.9% | [4] -13% | [5] -4.7% | [6] 22.4%

c1ccc(-c2ccc(C(=C(c3ccc(-c4ccccc4)cc3)c3ccc(-c4ccccc4)cc3)c3ccc(-c4ccccc4)cc3)cc2)cc1
inactive: [1] 1.1% | [2] -0.85% | [3] -9.9% | [4] -4.15% | [5] -4.7% | [6] -12.6%

CC12CCC(O)CC1=CCC1C2CCC2(C)C(C(=O)O)=CCC12 (stereo unspecified)
inactive: [1] 1.3% | [2] 46.5% | [3] 29.6% | [4] 21.8% | [5] 49.1% | [6] 34.5%

CCC(=O)Oc1cccc(C)c1
inactive: [1] 13.8% | [2] -8.4% | [3] 2.05% | [4] -10.6% | [5] 4.2% | [6] -15.4%

CCOP(C)(=O)C(Cc1c[nH]c2ccccc12)C(=O)O (stereo unspecified)
inactive: [1] -20.7% | [2] -19.7% | [3] 9.9% | [4] 13% | [5] -12.8% | [6] -2.5%

O=C(O)/C=C\C(=O)Nc1ccc(C(=O)NCC(=O)O)cc1
inactive: [1] -22.9% | [2] -4.8% | [3] -0.85% | [4] -20.8% | [5] -11.8% | [6] -7.05%

NC(=O)c1[nH]cnc1N
inactive: [1] 12.6% | [2] 24.9% | [3] 10.4% | [4] 4% | [5] 23.9% | [6] -58.5%

O=C(Nc1ccc2c(c1)Cc1ccccc1-2)C(Cl)Cl
inactive: [1] 20.4% | [2] 1.95% | [3] 10.6% | [4] -7.85% | [5] 42.5% | [6] 14%

Nc1cc(S(N)(=O)=O)ccc1O
inactive: [1] 10.3% | [2] -11.6% | [3] -21.9% | [4] -10.6% | [5] -12% | [6] 12.4%

CC1OC(OCc2ccc(-c3ccccc3)cc2)CC(N)C1O (stereo unspecified)
inactive: [1] -1.9% | [2] 28.9% | [3] 24.6% | [4] -6.85% | [5] 29.6% | [6] 2.9%
